# Results reported in article PMC7819943, “Rice protein-binding microarrays: a tool to detect cis-acting elements near promoter regions in rice”.
# In all, about 68,000 sequences were measured (“fluorescence intensity (a.u.)”: median about 9,100, highest 2% from about 16,000 on). The sample as a whole holds a higher share of the highest values than the screen did.
# Target: OsWRKY34 (Oryza sativa, UniProt Q0JBA9 1-250)
# Assay: protein-binding microarray (RPBM); PBS, 2% BSA, 51.3 ng/ul salmon testes DNA, 50 uM zinc acetate, 200 nM TF, 25 C, 1 h; high values mean tight binding
# Conditions: protein: recombinant; tags: N-terminal polyhistidine and DsRed monomer fusion (pET32a); label: CyDye5-dUTP incorporated in the synthesized complementary strand; 3' TTTTT single-stranded linker to array surface; dsDNA, one strand shown
# Procedure, shortened: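 Binding signal is reported as fluorescence intensity per feature (arbitrary units) from an Axon 4000B scanner. Incubation used 200 nM of each Ni–NTA-purified, N-terminally polyhistidine- and DsRed-fused transcription factor from E. coli BL21-CodonPlus on a double-stranded custom Agilent array for 1 h at 25 °C, with 50 µM zinc acetate in the buffer, followed by washing.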
# Chain of OsWRKY34 (Q0JBA9 entry or part of it): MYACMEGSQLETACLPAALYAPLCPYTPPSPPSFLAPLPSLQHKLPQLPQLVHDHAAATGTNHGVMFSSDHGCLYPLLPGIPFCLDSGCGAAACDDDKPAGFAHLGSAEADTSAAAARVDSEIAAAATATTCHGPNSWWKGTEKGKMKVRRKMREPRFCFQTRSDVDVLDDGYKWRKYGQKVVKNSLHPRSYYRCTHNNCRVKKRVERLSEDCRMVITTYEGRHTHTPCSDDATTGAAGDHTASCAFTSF
row,Sequence,binding signal
1,CGTTTTTTAATAGATGACGCCATTGACTTTTTCTCACATACGGAGTCACCTAGTGCAG,11000 fluorescence intensity (a.u.)
2,TTGAACCCTGCTCTCAGCTGAGCACCATGCAATAACTGTCCGGAGTCACCTAGTGCAG,8270 fluorescence intensity (a.u.)
3,CATATATTGGTGTTGTGTGTGGGTGGGTGGGGCGGTGCTTCGGAGTCACCTAGTGCAG,30900 fluorescence intensity (a.u.)
4,TCAAACACGTACTAAAAAGTCAACGGTGTCAAACATTTTGCGGAGTCACCTAGTGCAG,15600 fluorescence intensity (a.u.)
5,CTCAGTCGACCAATCGTTGATCGCCACGTCGGCTGTTCTTCGGAGTCACCTAGTGCAG,8350 fluorescence intensity (a.u.)
6,TTTTGCTACTCCTTCGTTCTCAGTATCCAAATTTAAATTTCGGAGTCACCTAGTGCAG,9900 fluorescence intensity (a.u.)
7,GCTGGAGGGGCTGGGGTATGTTCTTTTTGTATATGACGTTCGGAGTCACCTAGTGCAG,20300 fluorescence intensity (a.u.)
8,TGTCAGCCTCGTCCGGCTTCATCCCGTTGCGTCCCATTTTCGGAGTCACCTAGTGCAG,17600 fluorescence intensity (a.u.)
9,TAGGCTGTATTCTTATCCACTCATGCAGTGCTCTGATAGGCGGAGTCACCTAGTGCAG,11000 fluorescence intensity (a.u.)
10,GGATGGGCATGGAGGAGGTGCAGTGAGTGGAGCTGGAGGACGGAGTCACCTAGTGCAG,8730 fluorescence intensity (a.u.)
11,CCTCGCTCCTCCTCGTCGCAGATCGATCTCAAACCTTCAGCGGAGTCACCTAGTGCAG,8730 fluorescence intensity (a.u.)
12,CTAAATTAATGGTCGCTTTGACTTTTTTTATGTAATGTTTCGGAGTCACCTAGTGCAG,14700 fluorescence intensity (a.u.)
13,CAGTAACAATCACTCATTCTCAGTATCTGCTACTCCTCTACGGAGTCACCTAGTGCAG,8710 fluorescence intensity (a.u.)
14,AATCCCCGCACGCGTCTTTACTTCGCCTTCGTCTTTCCTCCGGAGTCACCTAGTGCAG,9340 fluorescence intensity (a.u.)
15,GCGGAATGGGCGGCGGTGGAGGTGGCGGGTTTGGAGGCGGCGGAGTCACCTAGTGCAG,16700 fluorescence intensity (a.u.)
16,GGCGGCGGCGGCGGCGGCGGGGAGGAGGTGAAGGTGGAGGCGGAGTCACCTAGTGCAG,14100 fluorescence intensity (a.u.)
17,TGTGTGTGTATATATATGTAGCCTGTTCGCACATCATCTTCGGAGTCACCTAGTGCAG,13600 fluorescence intensity (a.u.)
18,ACCCGCCGTCGCTCTCCAACGCGCTCGTCGCGGCGTTCAACGGAGTCACCTAGTGCAG,8970 fluorescence intensity (a.u.)
19,CGGTTCTTGTCGTAGAAAGCTCCGTGTTATCGTTTATATTCGGAGTCACCTAGTGCAG,8090 fluorescence intensity (a.u.)
20,ATTGGTGGTAATCGGAGGTGGAGGTGGGCGTGATGATCTCCGGAGTCACCTAGTGCAG,11100 fluorescence intensity (a.u.)
21,CATTCTCTTCTCAACCAATAACAACTCTTCCACCATTCACCGGAGTCACCTAGTGCAG,9540 fluorescence intensity (a.u.)
22,CGCCGCCTCCGCTCCACTCTCCTCGCCGTCGCCGGTCCTCCGGAGTCACCTAGTGCAG,11500 fluorescence intensity (a.u.)
23,ATTCTGTATTTATTGTTTGCTGCATTCAGTTTGATTGGTTCGGAGTCACCTAGTGCAG,13900 fluorescence intensity (a.u.)

row,Sequence,binding signal
1,ACCATTAACTTTTTCTTAATTCGTTTCACTATTTTTTTAACGGAGTCACCTAGTGCAG,9500 fluorescence intensity (a.u.)
2,AGACGTATTCCTGTATCCGCCTATCCGTATCTTGGTATCACGGAGTCACCTAGTGCAG,8300 fluorescence intensity (a.u.)
3,TCACTCATGCAGAGTCACAGCTTGTATAGTTGTAATGCATCGGAGTCACCTAGTGCAG,9000 fluorescence intensity (a.u.)
4,GAACAGCTCAGCTCACCGCATCCTTTGACTTTTTAACCAGCGGAGTCACCTAGTGCAG,18100 fluorescence intensity (a.u.)
5,CTTTTGTGCTCATCTGAACTTCTGAAGTATCATAAAGAAGCGGAGTCACCTAGTGCAG,31400 fluorescence intensity (a.u.)
6,CCTCCTAGTTCCCTCGGCATGCAGACGATCTGCCAGTTTACGGAGTCACCTAGTGCAG,11700 fluorescence intensity (a.u.)
7,TATTGTTTAGTTGGGAAAAAAATTTGGGGTTGGTTGTCACCGGAGTCACCTAGTGCAG,10400 fluorescence intensity (a.u.)
8,AAGACATTGCATCAACCGTCTTGCCAATCTATGTTTTCTACGGAGTCACCTAGTGCAG,8280 fluorescence intensity (a.u.)
9,TACTAATTTCCTTCGCACATCCAGCAATCAGATATCCTGACGGAGTCACCTAGTGCAG,9760 fluorescence intensity (a.u.)
10,AGTTGTGGACTGGAAGAGAGGGGAGGCATGGGGACAAAGACGGAGTCACCTAGTGCAG,9320 fluorescence intensity (a.u.)
11,GGCGGCGCGGGTTTAGCGGGATGGGGAGGCGGCGAGTGGCCGGAGTCACCTAGTGCAG,8140 fluorescence intensity (a.u.)
12,TTAGATTTTTCTTACAACCATTTGCATTGATTTTTTTTTTCGGAGTCACCTAGTGCAG,8960 fluorescence intensity (a.u.)
13,TCTGTCTATCCTTTGTAAAGTCACTTGCCCTTGCATTACTCGGAGTCACCTAGTGCAG,16500 fluorescence intensity (a.u.)
14,TTGGATTGGGCTGCGGACCTGCGGTGGAGGGATTCAGGGTCGGAGTCACCTAGTGCAG,8240 fluorescence intensity (a.u.)
15,GGGGTAATTTCTCTGTGTTTTGAGTTGAGGGAGATAATTCCGGAGTCACCTAGTGCAG,16900 fluorescence intensity (a.u.)
16,CCTACTTGTTGGCTTCTATCTCCTGTTAATTAATTTCTCACGGAGTCACCTAGTGCAG,8450 fluorescence intensity (a.u.)
17,TACTGCCTCTCTCTGACCCCATTGACCAACTCCGTTGACCCGGAGTCACCTAGTGCAG,15800 fluorescence intensity (a.u.)
18,GCCAGACCGCCACCGTCCGTTTCCACAACCGTGCCAGTGCCGGAGTCACCTAGTGCAG,10700 fluorescence intensity (a.u.)
19,AGAGGTGGAGGAGAGGAGGGGAGGGGAGGGGAGGTGAGGGCGGAGTCACCTAGTGCAG,18700 fluorescence intensity (a.u.)
20,GCTCGCCGCGTGCTCTCGTCATCCATCCGACCCACGCCCGCGGAGTCACCTAGTGCAG,11000 fluorescence intensity (a.u.)
21,GTCAAGAATGTGCTAAAAAGTCAACGGTGTCAAACAGTTTCGGAGTCACCTAGTGCAG,10600 fluorescence intensity (a.u.)
22,CTATAAATACACGACGTCTCTCCGCTGGCTTACACACAACCGGAGTCACCTAGTGCAG,10100 fluorescence intensity (a.u.)
23,ACTATGGGCTTTTGCATCAACAATTGCGAATTTTTTGTATCGGAGTCACCTAGTGCAG,9280 fluorescence intensity (a.u.)
